Source: article PMC4336329 (PLoS ONE, 2015)
Among all 310,000 compounds or so, about 14,000 (4.5%) showed an effect of 50% or more. Effects have a minus sign here. The sample holds strong results, similar compounds and a random draw of the others, so the mix is not that of the screen.

Each molecule was assayed against human ether-à-go-go-related gene (hERG) potassium channel (human, UniProt Q12809) (assay: primary screen, population patch clamp on CHO cells stably expressing hERG; higher = less effect of the substance).
Sequence of human ether-à-go-go-related gene (hERG) potassium channel (Q12809 whole entry, looked up): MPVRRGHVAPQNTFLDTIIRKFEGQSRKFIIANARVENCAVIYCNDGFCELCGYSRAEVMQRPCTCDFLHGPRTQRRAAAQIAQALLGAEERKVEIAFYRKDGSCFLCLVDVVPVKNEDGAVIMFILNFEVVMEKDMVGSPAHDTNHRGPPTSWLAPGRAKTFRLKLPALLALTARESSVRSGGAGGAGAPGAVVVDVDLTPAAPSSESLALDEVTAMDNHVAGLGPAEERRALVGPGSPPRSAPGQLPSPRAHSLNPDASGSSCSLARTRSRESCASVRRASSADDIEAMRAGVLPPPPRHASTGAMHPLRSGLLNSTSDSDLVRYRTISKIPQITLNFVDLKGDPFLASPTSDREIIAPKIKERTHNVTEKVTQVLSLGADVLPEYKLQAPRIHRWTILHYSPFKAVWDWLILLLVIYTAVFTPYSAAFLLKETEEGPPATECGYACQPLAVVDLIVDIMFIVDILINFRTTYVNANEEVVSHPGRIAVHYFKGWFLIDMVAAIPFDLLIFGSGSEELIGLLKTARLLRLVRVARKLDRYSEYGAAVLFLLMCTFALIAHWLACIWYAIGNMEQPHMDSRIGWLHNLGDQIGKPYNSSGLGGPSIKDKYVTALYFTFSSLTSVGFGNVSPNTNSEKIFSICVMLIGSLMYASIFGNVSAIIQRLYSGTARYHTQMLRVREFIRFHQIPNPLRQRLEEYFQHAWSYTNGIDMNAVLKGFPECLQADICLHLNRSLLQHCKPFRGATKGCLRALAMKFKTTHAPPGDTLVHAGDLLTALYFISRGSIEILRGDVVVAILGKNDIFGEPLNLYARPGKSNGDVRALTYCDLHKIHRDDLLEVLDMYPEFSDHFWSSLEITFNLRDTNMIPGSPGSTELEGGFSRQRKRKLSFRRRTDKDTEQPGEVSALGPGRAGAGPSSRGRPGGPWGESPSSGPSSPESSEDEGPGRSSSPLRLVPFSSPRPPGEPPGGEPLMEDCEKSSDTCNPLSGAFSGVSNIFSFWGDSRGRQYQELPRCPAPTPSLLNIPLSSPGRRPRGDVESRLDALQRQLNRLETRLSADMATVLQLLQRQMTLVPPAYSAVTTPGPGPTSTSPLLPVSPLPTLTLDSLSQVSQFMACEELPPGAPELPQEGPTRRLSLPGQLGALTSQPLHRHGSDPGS
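Note: peak tail current of the secondary pulse compared with the same well before compound.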

SMILES | hERG current change (%, negative = inhibition) at 10uM [%]
CCCCn1cnc2c(c1=O)c1nc3ccccc3nc1n2Cc1ccc2c(c1)OCO2 | 24.1
Cc1cc(OC(C)C(=O)NCCCn2ccnc2)c2c(C)cc(=O)oc2c1 (stereo not drawn) | -15.4
CCSc1nc2c(c(=O)n(C)c(=O)n2C)n1Cc1ccc(Cl)cc1 | -17.5
N=c1oc2ccc(Br)cc2cc1C(=O)NCc1ccc(F)cc1 | 5.37
Cc1cc(N2CCN(c3ccccc3)CC2)nc(-c2ccccc2)n1 | -30.9
Cc1cc(C)n(-c2cc(N3CCN(C(=O)c4ccc(C(C)(C)C)cc4)CC3)ccc2[N+](=O)[O-])n1 | -34.4
COc1ccc(N2C(=O)CC(N3CCN(C4CCc5ccccc5C4)CC3)C2=O)cc1 (stereo not drawn) | -61.7
CCOC(=O)N1CCN(C(=S)NC(=O)c2cc(Br)ccc2Cl)CC1 | 3.59
COc1ccc(OCC#CCN2CCC(C)CC2)cc1.O=C(O)C(=O)O | -11.4
Cc1cccn2c(=O)c(/C=C(\C#N)S(=O)(=O)c3ccccc3)c(N3CCN(c4ccccc4)CC3)nc12 | 9.12
O=C(CCNS(=O)(=O)c1ccccc1)NNC(=O)COc1ccc(Cl)cc1 | 2.29
COc1ccc(NS(=O)(=O)c2cccc(C(=O)NCc3ccco3)c2)cc1 | -15.8
Cc1ccc(NC(=O)Nc2ccc([N+](=O)[O-])cc2)nc1 | 9.85
CCCCCn1c(SCCN2CCOCC2)nc2c1c(=O)[nH]c(=O)n2C | -66.5
Cc1ccc(S(=O)(=O)Cc2ccc(C(=O)N3CCC(C(N)=O)CC3)o2)cc1 | 30.7
O=C(CSC1=NS(=O)(=O)c2cc(Cl)ccc2N1)NCCc1ccccc1 | 15.4
CCN(CC)CCCn1c(=S)[nH]c2cc(OC)c(OC)cc2c1=O | -2.6
CN1CCN(c2ccc(Cl)cc2NC(=O)c2ccc(S(=O)(=O)N(C)C)cc2)CC1 | 1.58
CCOC(=O)Cn1ccc(NC(=O)COc2ccc(F)cc2F)n1 | -2.52
COc1ccccc1NC(=O)N1CCN(c2cc(-c3ccccc3)nc3ncnn23)CC1 | -68.3
O=C1CC[C@@H](CN(Cc2ccccn2)Cc2nc(Cc3cccc(C(F)(F)F)c3)no2)N1 | -48.4
O=C(CCC(=O)OCC(=O)c1ccc([N+](=O)[O-])cc1)NC1CCCCC1 | -0.724
COc1cccc(OCCOCCNCCO)c1 | -6.7
C=CCn1c(C)cc(C(=O)COC(=O)c2cncc(Br)c2)c1C | -55.9
